This is an account of results in PubChem BioAssay AID779 (Sanford-Burnham Center for Chemical Genomics, 2007).

Values without a mark were called inactive. How the calls were made is not given here. Some results are limits rather than exact numbers.

This assay in a line: PLAP enzyme activity inhibition – biochemical, colorimetric, counter-screen, dose response (AID 779). Particulars: colorimetric OD read-out.
Turning to `CCCN1C(=O)/C(=C/C=C2\N(CC)c3ccccc3C2(C)C)SC1=S`, the IC50 is greater than 50 µM.

As for `Cc1occc1-c1nnc(SCC(=O)Nc2ccccc2-c2ccccc2)n1C`, the IC50 is greater than 50 µM.

As for `CCCCN(CCCC)C1=Nc2ccccc2N/C1=C(/C#N)C(=O)OCC`, the IC50 was greater than 50 µM.

With `CC1(C)CCCN(C(=O)c2coc(=O)c(Br)c2)C1`, the IC50 was greater than 50 µM.

With `O=C1/C(=C\c2ccc(-c3ccccc3Cl)o2)SC(=S)N1CC1CCCO1` (stereo unspecified), the IC50 is greater than 50 µM.

For `c1ccc(-c2cn3nc(-c4ccccc4)c(-c4ccccc4)nc3n2)cc1`, the IC50 was greater than 50 µM.

For the compound `CSc1nc(SCCO)c2sc3nc(-c4ccco4)c4c(c3c2n1)CC(C)(C)OC4`, the IC50 was greater than 50 µM.

Take `CCn1c(COc2ccccc2C)nnc1SCC(=O)Nc1cc(C)on1`: the IC50 is greater than 50 µM.

As for `Cc1ccc(C2=N/C(=C\c3cccs3)C(=O)N2Nc2ccccc2)cc1`, the IC50 is greater than 50 µM.

As to `CC(=O)N(c1ccc2oc(=O)sc2c1)S(=O)(=O)c1ccccc1`, the IC50 is greater than 50 µM.

Regarding `CCCn1nc(-c2ccccc2)c2nc3ccccc3nc21`, the IC50 was greater than 50 µM.

In the case of `CCOC(=O)c1c(NC(=S)Nc2ccccc2)sc2c1CCN(CCc1ccccc1)C2`, the IC50 was greater than 50 µM.

In the case of `CCN1/C(=C/c2ccc3cccc(C)c3[n+]2CC)Sc2ccccc21`, the IC50 was greater than 50 µM.

Regarding `O=[N+]([O-])/C=C/c1cn(Cc2ccccc2)c2ccccc12`, the IC50 was greater than 50 µM.

Regarding `CC(C)C(C(=O)O)N1C(=O)/C(=C/C=C/c2ccco2)SC1=S` (stereo unspecified), the IC50 was greater than 50 µM.

For `O=C(Nc1cccc2ccccc12)/C(=C/c1ccc([N+](=O)[O-])cc1)NC(=O)c1ccccc1`, the IC50 was greater than 50 µM.

Regarding `CCOC(=O)N1CCN(C(=O)CSc2nnc(-c3c[nH]c4ccccc34)n2CCOC)CC1`, the IC50 was greater than 50 µM.

Regarding `COc1ccc(C(c2nnnn2Cc2cccs2)N2CCN(c3ccccc3F)CC2)cc1` (stereo unspecified), the IC50 was greater than 50 µM.

Take `COc1ccc2oc(/C=C/N(C)C)c(C(=O)c3ccc(Cl)cc3)c2c1`: the IC50 was greater than 50 µM.

With `CCCSC1=N/C(=C\C=C\c2ccco2)C(=O)S1`, the IC50 was greater than 50 µM.

`CCCCCn1nc(-c2ccccc2)c2nc3ccccc3nc21`: the IC50 was greater than 50 µM.

As to `CCCOc1ccc(-c2nn(-c3ccccc3)cc2/C=C2\SC(=S)N(C3CCS(=O)(=O)C3)C2=O)cc1` (stereo unspecified), the IC50 was greater than 50 µM.

As for `CCOc1ccc(/C=C/C2=Cc3c(sc(NC(=O)CSc4n[nH]c(N)n4)c3C#N)C(C)(C)C2)cc1`, the IC50 is greater than 50 µM.

As for `COc1cc(NC(=O)c2ccc(COCC(F)(F)F)cc2)cc(OC)c1OC`, the IC50 was greater than 50 µM.

Turning to `Clc1ccccc1CSc1nnc(-c2ccco2)c(-c2ccco2)n1`, the IC50 was greater than 50 µM.

Turning to `O=C(Nc1cccc2c1CCCC2)c1cc([N+](=O)[O-])ccc1Cl`, the IC50 is greater than 50 µM.

On to `O=[N+]([O-])c1ccc(N(c2ccccc2)c2ccccc2)cc1`, for which the IC50 is greater than 50 µM.

Consider `Cc1ccc(C)c(OCc2nnc(N)s2)c1`, for which the IC50 was greater than 50 µM.

For the compound `CC(C)C1Cc2c(C#N)c(N)sc(=S)c2CO1` (stereo unspecified), the IC50 was greater than 50 µM.

With `CCSC1=N/C(=C\c2ccc(-c3ccccc3[N+](=O)[O-])o2)C(=O)S1`, the IC50 is greater than 50 µM.

With `CCCCCCOC(=O)C(C#N)c1nc2ccccc2nc1N1CCN(CC)CC1` (stereo unspecified), the IC50 is greater than 50 µM.
